Measurements taken from PubChem BioAssay AID1851 (National Center for Advancing Translational Sciences (NCATS), 2009).
Hit rate of the full screen: of about 16,000 compounds, about 5,100 (32%) were called active. About 25% were inconclusive and are not listed. This is one part of the list. Unmarked numbers belong to inactive results. Calls come from the whole dose curve; as a rule, active = well fitted curve in the direction sought with a large enough effect; inconclusive = small, poorly fitted or top-dose-only effect, or effect the other way; inactive = no such curve, though single readings can be large or run the other way.
% is set by controls: 0 for no effect and ±100 for the full control effect.

Each molecule was assayed against Cytochrome P450 3A4 (Homo sapiens) (UniProt P08684) (assay: Cytochrome panel assay with activity outcomes). Settings: recombinant CYP, pro-luciferin dealkylation, luminescence, p450-cyp3a4; series mostly up to 57.1 µM.
Cytochrome P450 3A4 (Homo sapiens), sequence (P08684 whole entry, looked up): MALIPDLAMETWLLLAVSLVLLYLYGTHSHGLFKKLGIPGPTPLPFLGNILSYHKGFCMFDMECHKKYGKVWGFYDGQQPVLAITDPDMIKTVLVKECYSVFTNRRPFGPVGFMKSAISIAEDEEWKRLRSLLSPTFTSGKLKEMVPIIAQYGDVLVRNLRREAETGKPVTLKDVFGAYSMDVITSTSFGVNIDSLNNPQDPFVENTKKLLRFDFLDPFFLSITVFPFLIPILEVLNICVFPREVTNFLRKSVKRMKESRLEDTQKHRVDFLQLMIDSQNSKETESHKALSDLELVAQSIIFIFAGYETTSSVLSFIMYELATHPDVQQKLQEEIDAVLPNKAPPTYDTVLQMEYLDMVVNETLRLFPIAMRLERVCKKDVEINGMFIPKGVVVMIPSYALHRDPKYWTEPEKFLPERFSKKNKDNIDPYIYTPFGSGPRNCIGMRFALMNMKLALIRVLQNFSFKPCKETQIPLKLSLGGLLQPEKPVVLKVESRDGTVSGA
For Cc1cccc(-c2nc(CN3CCCC(C(=O)NC4CCCCC4)C3)c(C)o2)c1 (stereo unspecified), the AC50 was 3.16 µM (active).
Molecule C[N+]1(C)CCC(=C(c2ccccc2)c2ccccc2)CC1 has an activity, negative = inhibition of -28% [at 25.6 µM].
In the case of CCn1cc(C(=O)O)c(=O)c2cnc(N3CCCC3)nc21, the AC50 is reported as “inactive”.
O=[N+]([O-])c1ccc2ncccc2c1CCc1c([N+](=O)[O-])ccc2ncccc12 showed an activity, negative = inhibition of -12.1% [at 11.4 µM].
With COc1ccc(Oc2ncc3nc(-c4cccs4)c(=O)n(Cc4cccc(OC)c4)c3n2)cc1 the AC50 was 3.98 µM (active).
In the case of COc1ccc(NC(=O)CSc2nnc(Cc3cccn3C)n2CCc2ccccc2)c(OC)c1, the AC50 is reported as 2.24 µM (active).
For COc1ccc(C2Nc3ccccc3C(=O)N2Cc2ccco2)cc1COc1ccc([N+](=O)[O-])cc1 (stereo unspecified), the AC50 was 4.47 µM (active).
With O=C(NC1CCCc2ccccc21)c1ccc(=O)[nH]c1 (stereo unspecified) the activity, negative = inhibition was 10.9% [at 2.29 µM].
With COC(=O)c1cccc(NC(=O)/C=C/c2cccc([N+](=O)[O-])c2)c1 the AC50 was 10 µM (active).
For O=C(NCCCN1CCN(C2CCCCC2)CC1)Nc1ccccc1C(F)(F)F, the AC50 was “inactive”.
CN1CCN(c2ncnc3ccc(-c4ccc5c(c4)OCO5)cc23)CC1 was tested, and the AC50 was 7.94 µM (active).
With CN1CCc2cc3c(cc2[C@@H]1[C@@H]1C(=O)Oc2c1ccc1c2OCO1)OCO3 the AC50 was 1.26 µM (active).
In the case of CCOC(=O)c1ccc(NC(=O)C(=O)NCC2CCCO2)cc1 (stereo unspecified), the AC50 is reported as “inactive”.
With COc1ccccc1/C=C/C=N/N1CCN(Cc2ccc(Cl)cc2)CC1 the AC50 was 14.1 µM (active).
In the case of CCOC(=O)Cc1csc(NC(=O)c2ccc(S(=O)(=O)N3CCCCC3)cc2)n1, the AC50 is reported as “inactive”.
For O=C(O)c1cc2cc(OCc3ccccc3)ccc2[nH]1, the AC50 was “inactive”.
O=C1CCC(c2ccccc2)(c2ccccc2)CC1 gave an activity, negative = inhibition of 10.5% [at 11.4 µM].
In the case of CCN(CCCNC(=O)C1CCN(S(=O)(=O)CC)CC1)c1cccc(C)c1, the AC50 is reported as 11.2 µM (active).
For O=C(c1ccco1)N1CCC2(CC1)CCN(c1ccccc1)CC2, the AC50 was “inactive”.
In the case of N[C@H](C(=O)O)c1ccc(C(=O)O)c(O)c1, the AC50 is reported as “inactive”.
With CC1=NN(c2ccccc2)C(=O)/C1=C\c1c(C)[nH]n(-c2ccccc2)c1=O the AC50 was “inactive”.
COc1cc([N+](=O)[O-])ccc1NC(=O)CCCOc1cccc(C)c1 was tested, and the AC50 was 5.01 µM (active).
For Cc1cc(NC(=O)c2ccccc2Cl)no1, the AC50 was “inactive”.
Work on O=S(=O)(Nc1cccnc1Cl)c1ccc2c(c1)OCCO2 yielded an activity, negative = inhibition of 7.34% [at 2.29 µM].
For Cc1sc2nc(SCC(=O)C(C)(C)C)n(Cc3ccco3)c(=O)c2c1C, the AC50 was 11.2 µM (active).
Cc1cc(C2CCCCC2)n(O)c(=O)c1 was tested, and the AC50 was “inactive”.
Work on CN(Cc1cc(C(C)(C)C)cc(Br)c1O)Cc1cc(C(C)(C)C)cc(Br)c1O yielded an activity, negative = inhibition of -11.7% [at 11.4 µM].
With CC(C)(Oc1ccc(CCNC(=O)c2ccc(Cl)cc2)cc1)C(=O)O the AC50 was “inactive”.
Molecule C[C@@H]1CC[C@@H]2C(=O)N3[C@@H](CC[C@@H](C)[C@@H]3c3ccc(-c4ccco4)cc3)C(=O)N2[C@H]1c1ccc(-c2ccco2)cc1 has an activity, negative = inhibition of -15.7% [at 11.4 µM].
Cc1ccc(S(=O)(=O)NC(=O)NN2C[C@H]3CCC[C@@H]3C2)cc1 gave an activity, negative = inhibition of 10.8% [at 25.6 µM].
With CCn1c(SCC(=O)NC2CCCc3ccccc32)nnc1-c1cccs1 (stereo unspecified) the AC50 was 2.82 µM (active).
For COc1cc(Br)cc2cc(C(=O)NCC3CCCO3)c(=O)oc12 (stereo unspecified), the AC50 was “inactive”.
With CCN1CCN(C(=O)N[C@H](C(=O)N[C@@H]2C(=O)N3[C@@H]2SC(C)(C)[C@@H]3C(=O)O)c2ccccc2)C(=O)C1=O the AC50 was “inactive”.
For CN(C)c1ncc2nc(-c3cccc(C#N)c3)c(=O)n(CCC#N)c2n1, the AC50 was “inactive”.
With O=C(c1cccc(F)c1)N1CCC2(CC1)CN(Cc1ccccc1)C2 the AC50 was “inactive”.
For CC[C@@H](CS(=O)(=O)O)[N+](=O)[O-], the activity, negative = inhibition was -18% [at 11.4 µM].
Cc1noc(C)c1-c1ccc2ncnc(NCc3cccnc3)c2c1 was tested, and the AC50 was 2.51 µM (active).
With Cc1ccccc1-c1cc(NCc2ccccc2)ncn1 the AC50 was “inactive”.
In the case of COc1cccc(Cn2c(=O)c(-c3cn(C)c4ccccc34)nc3cnc(OC)nc32)c1, the AC50 is reported as 7.94 µM (active).
In the case of COc1ccc(-c2noc(N(C)CC(=O)Nc3cccc(C(F)(F)F)c3)n2)cc1, the AC50 is reported as 12.6 µM (active).
O=C(N/N=C1/C[C@@H](O)[C@@H](O)[C@@H]2[C@@H]3C(=O)N(Cc4ccc5c(c4)OCO5)C(=O)[C@H]3CC[C@H]12)OCc1ccccc1 was tested, and the AC50 was 3.98 µM (active).
COc1ccc(NC(=O)N2CCCC3(CCN(C(=O)c4ccc(OC)cc4)CC3)C2)cc1 was tested, and the AC50 was 12.6 µM (active).
In the case of CN(C)/C=N/c1ncc(C(=O)c2ccc3ccccc3c2)s1, the AC50 is reported as “inactive”.
In the case of N#Cc1c(-c2cccs2)nc(SCC(=O)c2cccs2)[nH]c1=O, the activity, negative = inhibition is reported as -3.29% [at 2.29 µM].
In the case of OC(COc1ccc(OCC(O)CN2CCCCCC2)cc1)CN1CCCCCC1 (stereo unspecified), the AC50 is reported as “inactive”.
With CC(C)(C)c1ccc(OCC(=O)NNC(=O)Cc2cccs2)cc1 the AC50 was 3.98 µM (active).
With CCOc1ccc(-n2c(SCC(=O)Nc3ccc4c(c3)OCCO4)nc3c(c2=O)SCC3)cc1 the AC50 was “inactive”.
For Cc1ccc2oc(-c3cccc(NC(=S)NC(=O)/C=C/c4ccco4)c3)nc2c1, the AC50 was 1 µM (active).
In the case of CC(=O)Nc1c(C)nn(-c2ccc(C)c(C)c2)c1C, the activity, negative = inhibition is reported as -3.89% [at 11.4 µM].
COc1cc(C2C(C#N)=C(N)OC3=C2C(=O)CCC3)c([N+](=O)[O-])cc1OC (stereo unspecified) was tested, and the AC50 was 11.2 µM (active).
For COc1ccc(/C(C#N)=C/c2c(-c3ccc(Cl)cc3)nc3c(C)cccn23)cc1, the AC50 was 2.82 µM (active).
Work on O=C1CC[C@](CCc2nc3ccccc3[nH]2)(c2ccccc2)C(=O)N1 yielded an activity, negative = inhibition of -26.9% [at 11.4 µM].
For CN(C)Cc1ccccc1-c1cc(NC2CC2)ncn1, the AC50 was 25.1 µM (active).
In the case of Cc1cc2nc3[nH]c4c(Cl)cc(Cl)cc4c3nc2cc1C, the activity, negative = inhibition is reported as -18.7% [at 11.4 µM].
CC1CCN(CCc2nc3cc(NC(=O)NC4CCCCC4)ccc3n2C)CC1 was tested, and the AC50 was “inactive”.
With CCCNC(=O)N1CCC(C(=O)c2ccc(F)cc2)CC1 the activity, negative = inhibition was -0.769% [at 2.29 µM].
Work on ClC(Cl)(Cl)C(N1CCN(c2ccccc2)CC1)N1CCN(c2ccccc2)CC1 yielded an activity, negative = inhibition of -3.89% [at 11.4 µM].
In the case of O=C(Cn1c(-c2cscn2)nc2ccccc21)Nc1cc(F)ccc1F, the AC50 is reported as 14.1 µM (active).
In the case of Cc1oc(=O)c(NC(=O)c2ccccc2)cc1C(=O)c1ccccc1, the AC50 is reported as 7.94 µM (active).
With O=C(COc1ccc2ccccc2c1)N1CCN(C(=O)c2cccnc2)CC1 the AC50 was 8.91 µM (active).
In the case of COc1ccc2nc(NC(=O)C3CCN(S(=O)(=O)c4cccc5nsnc45)CC3)sc2c1, the AC50 is reported as 14.1 µM (active).
In the case of COc1ccc(C(=O)c2c[nH]c(C(=O)NCc3cccs3)c2)cc1, the AC50 is reported as “inactive”.
For COc1ccc2[nH]c(-c3ccccc3)c(CCNC(C)=O)c2c1, the AC50 was 12.6 µM (active).
In the case of Cc1ccc(C(=O)N/N=C/c2cc(C)n(-c3ccc(Br)cc3)c2C)cc1[N+](=O)[O-], the AC50 is reported as “inactive”.
With O=c1oc2c(Cl)cc(Cl)cc2cc1-c1nnc(Nc2ccccc2F)s1 the AC50 was “inactive”.
COc1ccc(C2C(C(=O)N3CCN(C)CC3)c3ccccc3C(=O)N2C2CCCCC2)cc1 (stereo unspecified) was tested, and the AC50 was 5.01 µM (active).
O=C(NC1CCCC1)C(c1ccc(F)cc1)N(Cc1ccc(F)cc1)C(=O)c1ccn[nH]1 (stereo unspecified) was tested, and the activity, negative = inhibition was -28.2% [at 2.29 µM].
In the case of CC1=C(C)/C(=N\OC(=O)/C=C/c2ccccc2)C=CC1=O, the AC50 is reported as “inactive”.
For O=C(c1cn(-c2ccccc2)nc1-c1cccs1)N1CCOCC1, the AC50 was 15.8 µM (active).
In the case of C[C@@](N)(Cc1ccc(O)cc1)C(=O)O, the AC50 is reported as “inactive”.
In the case of C[N+]1(C)CCO[C@](O)(c2ccccc2)C1, the activity, negative = inhibition is reported as -8.04% [at 11.4 µM].
For CCC/C=C(\CCC)C(NP(=O)(c1ccccc1)c1ccccc1)c1ccc(C(F)(F)F)cc1 (stereo unspecified), the AC50 was 3.16 µM (active).
For C[N+]1(CC(=O)OCCCc2ccccc2)CCOCC1, the AC50 was “inactive”.
With CCCSc1nnc(CSc2nc3nc(C)cc(C)n3n2)o1 the activity, negative = inhibition was 5.19% [at 11.4 µM].
O=C(O)c1cc2ccccc2c(S(=O)(=O)O)c1O gave an activity, negative = inhibition of 1.86% [at 11.4 µM].
For COc1cccc(Cn2c(=O)c(-c3cc(F)cc(F)c3)nc3cnc(N4CCNCC4)nc32)c1, the AC50 was 25.1 µM (active).
For Cc1ccc(N2C(=O)CC(c3ccsc3)C3=C2CC(C)(C)CC3=O)cc1 (stereo unspecified), the AC50 was 2.24 µM (active).
In the case of COCCn1c(=O)c(-c2cc(F)cc(F)c2)nc2cnc(Nc3cccc(OC)c3)nc21, the AC50 is reported as 7.94 µM (active).
With CCOC(=O)N/N=C/c1ccc(C)o1 the AC50 was “inactive”.
CC(C)N=C(N)/N=C(\N)Nc1ccc(Cl)cc1 was tested, and the AC50 was “inactive”.
For COCCn1c(=O)c(-c2cccs2)nc2cncnc21, the AC50 was 15.8 µM (active).
In the case of CC(=O)N1CCC2(CC1)CN(c1ccncc1)C2, the AC50 is reported as “inactive”.
FC(F)Sc1ccc(N=C2NN=C(c3ccc4c(c3)OCCO4)CS2)cc1 was tested, and the AC50 was 12.6 µM (active).
With O=C1CC(c2cccs2)c2cc3c(cc2N1)OCO3 (stereo unspecified) the AC50 was 7.08 µM (active).
For CCOC(=O)Cn1c(CN(Cc2ccccc2)Cc2ccccc2)nc2c1c(=O)[nH]c(=O)n2C, the AC50 was 25.1 µM (active).
With Cc1ccc(NC(=O)/C(=C\c2cccc([N+](=O)[O-])c2)NC(=O)c2cccs2)cc1 the AC50 was 0.398 µM (active).
In the case of Cc1cccc(CNc2ncnc3ccc(-c4c(C)noc4C)cc23)c1, the AC50 is reported as 0.794 µM (active).
In the case of O=C(Nc1cc(C(F)(F)F)ccc1N1CCCCC1)c1ccc(Br)o1, the AC50 is reported as “inactive”.
CCCn1c(=O)c2[nH]c(C3CCCC3)nc2n(CCC)c1=O was tested, and the AC50 was “inactive”.
COc1cc(OC)nc(NC(C)=O)n1 was tested, and the AC50 was “inactive”.
In the case of COc1ccc(/C=C/C(=O)Nc2nc(C)cc(C)n2)cc1OC, the activity, negative = inhibition is reported as 2.05% [at 2.29 µM].
CCOc1ccc(C(=O)NC(=S)N(Cc2ccccc2)Cc2ccccc2)cc1 was tested, and the AC50 was 10 µM (active).
In the case of C=CC[C@@H]1C=C[C@@H](O/N=C(/C)CCC(=O)OC[C@@H]2O[C@H](C#Cc3ccccc3)C=C[C@@H]2Oc2ccc(C)cc2)[C@@H](CO)O1, the AC50 is reported as 5.01 µM (active).
CCCOC(=O)c1c(-c2ccccc2)nc(CC)c(C(=O)SCC)c1CCC was tested, and the AC50 was 10 µM (active).
In the case of COc1cccc(-c2cc(C(F)(F)F)nc(N3CCOCC3)n2)c1, the AC50 is reported as 28.2 µM (active).
CN1CCN(CCCNC(=O)C2CCN(c3nnc(-n4cccc4)s3)CC2)CC1 was tested, and the AC50 was “inactive”.
